HP1b chromo inh – inhibitors of HP1-beta chromodomain binding to methylated histone tails. P83916. AlphaScreen HP1-beta / biotin-H3K9me3 peptide binding. Potency, µM (highest dose often 114 µM), inactives show at the top dose activity change, negative = inhibition, actives largely listed as inhibitors. 0.56% of 390,000 active. AID 540317; note: nearly all actives have a fitted effect of over 70% in size
Target sequence (P83916 whole entry, looked up): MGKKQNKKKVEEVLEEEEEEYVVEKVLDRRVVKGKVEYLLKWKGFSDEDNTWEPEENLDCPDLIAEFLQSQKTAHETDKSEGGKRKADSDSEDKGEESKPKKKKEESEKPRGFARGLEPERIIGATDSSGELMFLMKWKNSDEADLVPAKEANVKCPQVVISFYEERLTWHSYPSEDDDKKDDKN
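Compound inhibition of the preformed complex between 50 nM HP1-beta and 50 nM biotinylated H3K9me3 peptide was read by AlphaScreen. Buffer was PBS pH 7.4 with 0.01% Tween-20. Incubations ran 30 min at room temperature, with 10 ug/mL donor/acceptor beads.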
L3MBTL1 block – inhibitors of human L3MBTL1 | AlphaScreen L3MBTL1–H3K9me1 peptide binding | Potency, µM (series often up to 57.1 µM), for the others: at the top dose activity, negative = inhibition, actives largely listed as inhibitors | 0.66% of 230,000 active | AID 485360; note: % is set by controls: 0 for no effect and ±100 for the full control effect; nearly all actives have a fitted effect of over 60% in size
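L3MBTL1 (50 nM) pre-complexed 30 min with biotinylated H3(1-15)K9me1 peptide (75 nM), then compounds added for 30 min at room temperature; AlphaScreen streptavidin donor/nickel chelate acceptor beads (10 ug/mL final) read after 30 min dark incubation.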
BAZ2B block – BAZ2B (human) inhibition; 4.4% of 360,000 active; Q9UIF8; AlphaScreen BAZ2B-H3K14Ac peptide displacement; Potency, µM (series often up to 114 µM), for inactives: top-dose activity change, negative = inhibition, hits mostly inhibitors; note: % is set by controls: 0 for no effect and ±100 for the full control effect; nearly all actives have a fitted effect of over 60% in size
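AlphaScreen luminescence quantifies BAZ2B engagement of H3K14Ac peptide; the protein and biotinylated peptide are both at 50 nM final, buffer PBS pH 7.4 with 0.01% Tween-20, all steps at room temperature.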
Sfp inh – Sfp phosphopantetheinyl transferase inhibition; Q9F4F7; Potency, µM, for inactives: largest response in the series, negative = inhibition, usual class: inhibitors; Biochemical Sfp PPTase activity, qHTS; 3.5% of 310,000 active; AID 1490;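 note: the enzyme is Sfp with the accession as filed and its product quenches rhodamine fluorescence; 0% = enzyme reaction without inhibitor and -100% = no enzyme wells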
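Reaction rates are the 30-min fluorescence difference (ex 525, em 598 nm) in wells containing 15 nM Sfp, 5 uM rhodamine-CoA and 12.5 uM BHQ-2-YbbR at pH 7.6 with 10 mM MgCl2.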
G9a inh – inhibitors of human histone lysine methyltransferase G9a. G9a H3K9 monomethylation, AlphaScreen, 2 h. Potency, µM (series often up to 102 µM), inactives show at the highest dose activity, negative = inhibition, usual class: inhibitors. 8.8% of 350,000 active; note: % is set by controls: 0 for no effect and ±100 for the full control effect; nearly all actives have a fitted effect of over 75% in size
Target sequence (Q96KQ7 913-1193 limits assumed): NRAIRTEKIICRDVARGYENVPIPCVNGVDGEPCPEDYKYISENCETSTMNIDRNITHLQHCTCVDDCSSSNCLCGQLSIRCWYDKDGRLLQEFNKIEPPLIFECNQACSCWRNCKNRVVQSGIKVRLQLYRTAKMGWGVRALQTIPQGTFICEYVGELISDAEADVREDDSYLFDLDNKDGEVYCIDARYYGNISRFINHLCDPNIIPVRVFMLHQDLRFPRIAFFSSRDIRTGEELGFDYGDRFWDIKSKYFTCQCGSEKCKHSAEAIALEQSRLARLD
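Chemiluminescent proximity detection of H3K9 monomethylation, read after 10 min bead incubation in the dark. Reaction: 20 nM G9a, 500 nM biotin-H3K9 peptide, 20 uM SAM cofactor, 2 h, room temperature, following 15 min enzyme-compound preincubation.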
JMJD2A Tudor inh – inhibitors of human JMJD2A Tudor domain; AlphaScreen JMJD2A-Tudor / H3K4me3 peptide binding; Potency, µM (top dose mostly 114 µM), for the others: top-dose activity change, negative = inhibition, most hits filed as inhibitors; 4.4% of 390,000 active; AID 504339; note: % is set by controls: 0 for no effect and ±100 for the full control effect; nearly all actives have a fitted effect of over 50% in size
Active calls of the source: *; u = inconclusive; x = no result given; [ ] = dose if it differs, or a comment. An excerpt weighted towards active compounds, which were near 12% of everything screened. Calls come from the whole dose curve; as a rule, active = well fitted curve in the direction sought with a large enough effect; inconclusive = small, poorly fitted or top-dose-only effect, or another doubt; inactive = no such curve, though single readings can be large; an effect the other way counts as inactive or inconclusive. Potency is the fitted concentration of half-maximal effect.

SMILES	HP1b chromo inh	L3MBTL1 block	BAZ2B block	Sfp inh	G9a inh	JMJD2A Tudor inh
CNCCCOc1cccc(Oc2ccccc2)c1	8.2%	10.3%	50.1µM*	-14.2%	x	1.58µM*
COc1ccc(-c2nc(S(=O)(=O)c3ccccc3)c(N3CCOCC3)o2)cc1	-1.4%	9.8%	-29.2%	-21.9%	u	79.4µM*
Cc1ccc(OCCCCn2cnc3ccccc32)cc1	31.5%	x	0.8%	39.8µM*	u	-6.2%
NS(=O)(=O)c1ccc(NC(=S)NCC2CCCO2)cc1 (stereo unspecified)	u	8.8%	-4.0%	44.7µM*	11.2µM*	-12.0%
COc1ccc(Cl)cc1NC(=S)NNC(=O)CC(C)C	7.5%	2.6%	-2.9%	22.6%	24.6%[12.7 µM]	-22.1%
CC(C)CNC(=O)CSc1nnc(CN2CCCCCC2=O)n1-c1ccccn1	-6.7%	0.4%	x	12.6%	-8.1%[59 µM]	-4.5%
COCCNC(=S)NCc1cccs1	17.9%	6.1%	-5.3%	1.9%	28.2µM*	-0.7%
Cc1nnc(SCC(=O)NC2CCCC2)n1CCc1ccccc1	39.9%	x	-0.4%	12.8%	-9.4%	-0.7%
COc1ncc2nc(-c3cccs3)c(=O)n(CCc3ccccc3)c2n1	x	x	x	2.0%	18.5%[0.501 µM]	x
O=C(NNC(=S)NC(=O)c1cccs1)c1cccnc1	44.8%	3.1%	9.2%	-0.2%	44.7µM*	-9.1%
CCN(CC)CCN(C(=O)c1ccc(C(=O)c2ccccc2)cc1)c1nc2c(OC)cccc2s1	-1.9%	x	-38.8%	u	u	u
COC(=O)[C@H](Cc1c[nH]c2ccccc12)NC(=O)NCc1ccc(OC)cc1	43.4%	x	-7.2%	10.7%	-3.1%	-15.8%
Cn1c2ccc(F)cc2c2nnc(SCCN3CCOCC3)nc21	51.6%	x	-1.2%	u	50.1µM*	0.4%
O=C(NC(=S)Nc1ccc(Cl)c(C(=O)O)c1)c1ccc(OCc2ccccc2)cc1	-3.0%	x	5.8%	u	x	u
COc1ccc(CN(CCN(C)C)Cc2ccccc2)c(OC)c1	-38.6%	-9.7%	79.4µM*	u	8.91µM*	2.51µM*
COc1ccc(S(=O)(=O)N(C)C)cc1NC(=O)CSC(C)C(=O)Nc1cc(C)on1 (stereo unspecified)	28.3%	1.4%	u	x	-13.6%[12.7 µM]	-8.4%
Cn1c(=O)c(N=O)c(N)n(Cc2ccccc2)c1=S	17.6%	x	x	x	x	-27.3%
CCCCn1c2ccc(F)cc2c2nnc(SCCN3CCOCC3)nc21	26.2%	x	-5.7%	56.2µM*	39.8µM*	-17.6%
O=C1c2cccnc2C(Nc2cccc(F)c2)N1Cc1ccco1 (stereo unspecified)	17.3%	-7.8%	-27.7%	2.8%	25.1µM*	-5.2%
Cc1cccc2nc(CSc3nncn3-c3ccccc3)cn12	34.2%	0.5%	-9.1%	-7.0%	39.8µM*	-14.6%
CC(=O)Nc1ccc(S(=O)(=O)N(Cc2ccccc2)Cc2ccccc2)cc1	28.1%	x	-8.1%	x	-1.6%[59 µM]	-18.3%
CC(=O)N1CCN(C(=S)c2ccc(N(C)C)cc2)CC1	u	-2.0%	-22.4%	35.5µM*	7.08µM*	-20.3%
Cc1cc(C)c2nc(NC(=O)c3ccc(S(=O)(=O)N4CCCC4)cc3)sc2c1	16.8%[57 µM]	x	0.1%	x	11.9%[59 µM]	-13.6%

Assay outcomes (PubChem BioAssay)
